Compound activity as filed in PubChem.
Hits are enriched below; roughly 1.1% of the tested compounds scored in any of these assays.
HTR5A inv ag: HTR5A inverse agonists in luminescence cell assay, primary screen, counter-screen for OPRM1-OPRD1 heterodimer inverse agonist project, full-deck HTS. 5-hydroxytryptamine receptor 5A (Homo sapiens), P47898. HTR5A cell line, inverse agonism. inhibition, % at 9.3 µM. 0.083% of 340,000 active; in the data active means inhibition mostly above about 23%, no sharp cut-off; inactive means mostly below about 18%
MOR-DOR ag-1: agonists of OPRM1-OPRD1 heterodimerization, primary screen, cell-based, luminescence; 0.3% of 340,000 active; Mu-type opioid receptor (Homo sapiens) + Delta-type opioid receptor (Homo sapiens), …; activation, % at 9.3 µM; AID 504326, 2011; cells
Target sequence (P35372 whole entry, looked up): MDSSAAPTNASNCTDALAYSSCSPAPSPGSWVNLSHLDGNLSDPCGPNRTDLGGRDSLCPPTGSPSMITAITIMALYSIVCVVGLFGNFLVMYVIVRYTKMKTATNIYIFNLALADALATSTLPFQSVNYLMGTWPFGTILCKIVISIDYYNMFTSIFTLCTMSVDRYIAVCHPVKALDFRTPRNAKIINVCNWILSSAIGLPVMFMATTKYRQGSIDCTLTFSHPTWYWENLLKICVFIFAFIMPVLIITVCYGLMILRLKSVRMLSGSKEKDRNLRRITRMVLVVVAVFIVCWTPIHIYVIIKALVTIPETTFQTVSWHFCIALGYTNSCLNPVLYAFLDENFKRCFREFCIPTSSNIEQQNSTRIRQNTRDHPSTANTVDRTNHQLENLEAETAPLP
Target sequence (P41143 whole entry, looked up): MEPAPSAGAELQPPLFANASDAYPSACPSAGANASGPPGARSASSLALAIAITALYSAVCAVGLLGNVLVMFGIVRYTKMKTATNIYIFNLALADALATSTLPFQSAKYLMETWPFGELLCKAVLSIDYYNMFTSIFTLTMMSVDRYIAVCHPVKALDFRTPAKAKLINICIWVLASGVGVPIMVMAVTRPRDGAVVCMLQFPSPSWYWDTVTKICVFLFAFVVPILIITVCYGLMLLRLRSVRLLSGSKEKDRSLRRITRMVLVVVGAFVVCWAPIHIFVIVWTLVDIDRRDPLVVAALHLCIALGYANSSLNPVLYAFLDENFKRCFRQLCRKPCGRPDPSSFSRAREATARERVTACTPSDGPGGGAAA
OPRM1-OPRD1 inv: inverse agonists of MOR-DOR heterodimerization, primary screen, cell-based, luminescence; Mu-type opioid receptor (Homo sapiens) + Delta-type opioid receptor (Homo sapiens), …; cell-based MOR-DOR heterodimer luminescence, inverse agonism; inhibition, % at 9.3 µM; 0.21% of 340,000 active; in the data active means inhibition above about 22%, passing the limit was not always enough
HTR5A ag: HTR5A agonists in luminescence cell assay, primary screen, counter-screen for OPRM1-OPRD1 heterodimer agonist project, full-deck HTS | 5-hydroxytryptamine receptor 5A (Homo sapiens), P47898 | cell-based | activation, % at 9.3 µM | 0.61% of 340,000 active; in the data active means activation mostly above about 9.5%, no sharp cut-off; inactive means mostly below about 7.6%
MOR-DOR ag-2: OPRM1-OPRD1 heterodimerization promoters, counter-screen for HTR5A agonist project, cell-based, luminescence. shares compounds with HTR5A ag. U2OS counter-screen cells, complementation luminescence, 3 h. activation, % at 9.3 µM. 13% of 800 active
HTR5A ag conf: HTR5A agonists, retest of hits, confirmation, cell-based, luminescence | 17% of 800 active | activation, % at 9.3 µM | HTR5A agonist cell assay | shares compounds with HTR5A ag; in the data active means activation above about 17%
Numbers stand for hits; n = inactive; x = no result shown. Unless noted, no stated cut-off is given here; in the data, active means activation above about 18%; inactive means the rest.

SMILES	HTR5A inv ag	MOR-DOR ag-1	OPRM1-OPRD1 inv	HTR5A ag	MOR-DOR ag-2	HTR5A ag conf
CN(C(=O)c1ccc(NC(=O)Cc2cccc(NC(=O)C3CCCN(C(=O)c4ccccc4)C3)c2)cc1)C1CC1 (stereo not drawn)	n	n	n	n	x	x
S=c1[nH]nc(C2CCCCC2)n1/N=C/c1ccccc1Br	n	n	n	n	x	x
CCOC(=O)/C(C#N)=C/Nc1ccccc1OC	n	n	n	17	n	n
O=C(CNC(=O)c1ccco1)Nc1ccc(Cl)cc1	n	n	n	21	n	n
COc1cccc(-n2c(SCC(=O)Nc3sc4c(c3C(N)=O)CCC4)nc3ccccc3c2=O)c1	n	n	n	n	x	x
CCOc1ccc(NC(=O)Nc2nc(SCC)ns2)cc1	n	n	n	18	n	n
CCOC(=O)N1CCN(c2ncnc3c2[nH]c2ccc(OC)cc23)CC1	n	n	n	n	x	x
COc1ccc(CNC(=O)CN(CC2CCCO2)C(=O)CNS(=O)(=O)c2ccccc2)cc1 (stereo not drawn)	n	n	n	17	n	n
CCN(CC)C(CNC(=O)CSc1nnnn1-c1c(C)cccc1C)c1ccco1 (stereo not drawn)	n	n	n	20	n	29
COc1cccc(CN(C)C(=O)c2cccc(NC(=O)CC3SC(N4CCCCC4)=NC3=O)c2)c1OC (stereo not drawn)	n	n	n	n	x	x
Cc1ccc(OCCn2c(C)c(/C=N/n3cnnc3)c3ccccc32)cc1	n	n	n	21	n	n
COc1ccc(CN2C3CCCC2CC(NC(=O)Nc2cccc(C)c2)C3)cc1 (stereo not drawn)	n	n	n	17	n	n
CCOC(=O)c1cc2c(ccc3nc(C)c(C)c32)[nH]c1C	n	n	n	n	x	x
O=C(CN1C(=O)NC2(CCc3ccccc32)C1=O)c1ccccc1 (stereo not drawn)	n	n	n	n	x	x
Cn1cc(C(=O)NCC2COc3ccccc3O2)c(=O)c2cc(S(=O)(=O)N3CCCCC3)ccc21 (stereo not drawn)	n	n	n	49	n	n
COc1ccc(NC(=O)COc2cccc3c2OC(C)(C)C3)cc1OC	n	n	n	26	n	29
CCOc1ccccc1N(CC(=O)NCCSc1ccccn1)S(=O)(=O)c1ccc(C)cc1	n	n	n	30	n	n
O=Nc1c2cc3ccccc3[nH]c-2c2ccccc12	n	n	n	n	x	x
COc1ccc2cc3cc(C(=O)Nc4ccc5c(c4)OCCO5)oc3nc2c1	n	n	n	25	n	n
c1ccc(-c2cc(-c3nnc4n3N=C(c3ccc5ccccc5c3)CS4)[nH]n2)cc1	n	n	n	15	n	n
O=C(NCCc1c[nH]c2ccccc12)C(=O)NCC1OCCCN1S(=O)(=O)c1cccs1 (stereo not drawn)	n	n	n	31	n	n
C/C(N)=C(/C#N)C(=O)CSc1nnnn1-c1ccccc1	n	n	n	n	x	x
Cc1ccc(S(=O)(=O)N2CCCOC2CNC(=O)C(=O)NCCc2c[nH]c3ccccc23)cc1 (stereo not drawn)	n	n	n	30	n	26
COc1ccc(NC(=S)N/N=C2\CC(C)(C)Oc3ccc(OC)cc32)cc1	n	n	n	19	n	n
Cc1ccc(CN2CCC(n3nccc3NC(=O)C3CCOC3)CC2)cc1C (stereo not drawn)	n	n	n	n	x	x
SMILES	HTR5A inv ag	MOR-DOR ag-1	OPRM1-OPRD1 inv	HTR5A ag	MOR-DOR ag-2	HTR5A ag conf
O=C(NCCc1c[nH]c2ccccc12)C(=O)NCC1OCCCN1S(=O)(=O)c1ccccc1 (stereo not drawn)	n	n	n	48	n	47
CSc1cccc(NC(=O)N2CCc3ccc(NC(=O)c4ccccn4)cc3C2)c1	n	n	n	16	n	n
Nc1ncnc2nc(N3CCN(C(=O)c4ccccc4)CC3)[nH]c12	n	n	n	19	n	n
O=C(CN1CCN(Cc2ccccc2)CC1)N/N=C/c1ccco1	n	n	n	n	x	x
c1cc2c(cc1C1CCCCC1)c1c3n2CCCNC3CCC1 (stereo not drawn)	n	n	n	n	x	x
O=C(NCc1ccco1)c1cc(C(=O)C2CC2)c[nH]1	n	n	n	17	n	n
CCCCCc1ccc(C(=O)CCCC)c(=S)[nH]1	n	n	n	29	n	n
O=C(NCc1ccc2c(c1)OCO2)C1CC(=O)N(CCc2ccc(F)cc2)C1 (stereo not drawn)	n	n	n	16	n	n
CCOc1ccc(NC(=O)c2cc(=O)[nH]c3ccccc23)cc1	n	n	n	16	21	n
COc1cccc(NS(=O)(=O)c2cc3c4c(c2)CCC(=O)N4CCC3)c1	n	n	n	n	x	x
O=C1OCCC1Sc1nnc(-c2cccs2)n1Cc1ccccc1 (stereo not drawn)	n	n	n	15	n	n
Cn1c(=O)c2c(SCC(=O)NCc3ccco3)nc(-c3ccccc3Cl)nc2n(C)c1=O	n	n	n	n	x	x
Cc1cc(=O)oc2cc(NC(=O)c3ccnn3C)ccc12	n	n	n	n	x	x
O=C(NCCc1c[nH]c2ccccc12)C(=O)NCC1OCCN1S(=O)(=O)c1cc(F)ccc1F (stereo not drawn)	n	n	n	34	n	45
Oc1c(C(c2cccs2)N2CCN(c3cccc(Cl)c3)CC2)sc2ncnn12 (stereo not drawn)	n	n	n	18	n	n
O=C(NC1CCN(Cc2ccccc2)CC1)c1cccc(S(=O)(=O)Nc2ccc(SC(F)F)cc2)c1	n	n	n	19	n	n
Cc1ccc([C@H]2C(C(=O)O)=CC[C@@H](c3cccs3)N2S(=O)(=O)c2ccc(C)cc2)cc1	n	n	n	n	x	x
COc1ccc(Cl)cc1NC(=O)CN(C)C(=O)Cn1[nH]c(=O)c2ccccc2c1=O	n	n	n	n	x	x
N#C/C(=C/c1ccncc1)c1nc2ccccc2c(=O)[nH]1	n	n	n	n	x	x
CC(C)(C)c1cc(C(=O)NNC(=O)Nc2ccccc2)n(Cc2ccccc2)n1	n	n	n	n	x	x
CCn1cc([N+](=O)[O-])c(C(=O)Nc2ccn(Cc3ccccc3F)n2)n1	n	n	n	n	x	x
O=C(Nc1ccc(Cl)c(Cl)c1)N(CCCN1CCOCC1)Cc1cccnc1	n	n	n	n	x	x
CCOC(=O)c1ccccc1NC(=O)c1nc2nccc(C)n2n1	n	n	n	n	x	x
O=C1OCCC1Sc1nnc(-c2ccccc2Cl)n1Cc1ccccc1 (stereo not drawn)	n	n	n	n	x	x
CCC(=O)c1ccccc1OCC(=O)Nc1c(C)cccc1C	n	n	n	16	n	n
Cc1ccc(-n2ncc3c(NCc4ccc5c(c4)OCO5)ncnc32)c(C)c1	n	n	n	15	n	n
COc1ccc(C/C(N)=N/n2cnnc2)cc1Cl	n	n	n	n	x	x
O=C(N/N=C\c1c(O)ccc2ccccc12)c1ccc(O)cc1	n	n	n	n	x	x
CCN(CC)c1ccc(-c2nn3c(-c4n[nH]c5c4CCC5)nnc3s2)cc1	n	n	n	16	n	n
COc1ccc(-c2ccc(SCC(=O)N3CCOCC3)nn2)cc1OC	n	n	n	n	x	x
